Records with an inconclusive call do not appear. The source made the active and inactive calls. Unless noted, the call rests on the fitted dose curve; in most records, active means well fitted curve in the direction sought with a large enough effect; inconclusive means small, poorly fitted or top-dose-only effect, or another doubt; inactive means no such curve, though single readings can be large; an effect the other way counts as inactive or inconclusive.
Columns and labels:
[1] = AP1 Signaling Pathway (AID 357; active means well fitted curve in either direction with a large enough effect, not every such curve was filed as active;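 further: ME-180 reporter cells stimulated with EGF at its EC50 level; on the % scale 0 is the no-effect control and ±100 the full control effect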); conditions: ME-180 AP-1-bla reporter, EGF-induced, beta-lactamase ratio, 5 h; at 7.69 µM (top of the series) unless noted
Method in brief: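 A ratiometric CCF4 readout (405 nm excitation; 460 and 530 nm emission) quantified AP-1-driven beta-lactamase in ME-180 cells after 5 h with compound and EC50 EGF; AC50 values were derived for activators and inhibitors.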

[2] = biological target: Cytochrome P450 1A2 (Homo sapiens) (UniProt P05177); assay: p450-cyp1a2 (AID 410; calls by dose curve; further: potency means the concentration at half of the fitted maximal effect); conditions: recombinant CYP1A2, luciferin-ME demethylation, luminescence; series mostly up to 57 µM
Chain of Cytochrome P450 1A2 (Homo sapiens) (P05177 whole entry, looked up): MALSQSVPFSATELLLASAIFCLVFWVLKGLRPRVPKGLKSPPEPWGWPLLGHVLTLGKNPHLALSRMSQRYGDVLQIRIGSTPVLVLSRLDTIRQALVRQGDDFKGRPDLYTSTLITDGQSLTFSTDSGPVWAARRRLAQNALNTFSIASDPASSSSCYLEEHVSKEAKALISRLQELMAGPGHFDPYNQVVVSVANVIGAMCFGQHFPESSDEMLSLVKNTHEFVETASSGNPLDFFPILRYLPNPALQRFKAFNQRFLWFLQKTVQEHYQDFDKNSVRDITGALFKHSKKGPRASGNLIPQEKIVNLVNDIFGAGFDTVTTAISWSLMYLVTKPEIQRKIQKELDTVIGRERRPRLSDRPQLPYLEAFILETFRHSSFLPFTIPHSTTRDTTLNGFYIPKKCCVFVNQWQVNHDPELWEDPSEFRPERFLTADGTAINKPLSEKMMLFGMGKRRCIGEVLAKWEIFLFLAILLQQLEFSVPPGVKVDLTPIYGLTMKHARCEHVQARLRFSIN
Method in brief: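 Luminescent demethylation readout: Luciferin-ME (100uM, equal to Km) turned over by 20nM CYP1A2 for 60 min at room temperature after NADPH regeneration addition, following 10 min compound preincubation. Normalization used 57 uM furafylline as full inhibition.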

[3] = NFAT Signaling Pathway (AID 444; active means well fitted curve in either direction with a large enough effect, not every such curve was filed as active;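 further: carbachol stimulus at about its EC50 of 1 µM final; on the % scale 0 is the no-effect control and ±100 the full control effect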); conditions: Jurkat NFAT-bla M1, carbachol, beta-lactamase ratio, 5 h; at 7.69 µM (top of the series) unless noted
Method in brief: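 Read-out: CCF4 FRET ratio (460 nm/530 nm) after 1 h RT dye loading, used for %activity and AC50 from titration series. Cells: Jurkat NFAT-β-lactamase/M1 line, treated with compound plus 1 uM carbachol for 5 h, 37 °C.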

[4] = biological target: Glucocorticoid receptor (Homo sapiens) (UniProt P04150); assay: GR-GFP Redistribution (AID 450;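 active means compounds whose dose series gives a full or clear partial fitted curve of increased nuclear translocation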; further: potency means the concentration at half of the fitted maximal effect); conditions: U2OS GR-GFP nuclear translocation, laser cytometry, 2 h
Chain of Glucocorticoid receptor (Homo sapiens) (P04150 whole entry, looked up, the tested form may be a part): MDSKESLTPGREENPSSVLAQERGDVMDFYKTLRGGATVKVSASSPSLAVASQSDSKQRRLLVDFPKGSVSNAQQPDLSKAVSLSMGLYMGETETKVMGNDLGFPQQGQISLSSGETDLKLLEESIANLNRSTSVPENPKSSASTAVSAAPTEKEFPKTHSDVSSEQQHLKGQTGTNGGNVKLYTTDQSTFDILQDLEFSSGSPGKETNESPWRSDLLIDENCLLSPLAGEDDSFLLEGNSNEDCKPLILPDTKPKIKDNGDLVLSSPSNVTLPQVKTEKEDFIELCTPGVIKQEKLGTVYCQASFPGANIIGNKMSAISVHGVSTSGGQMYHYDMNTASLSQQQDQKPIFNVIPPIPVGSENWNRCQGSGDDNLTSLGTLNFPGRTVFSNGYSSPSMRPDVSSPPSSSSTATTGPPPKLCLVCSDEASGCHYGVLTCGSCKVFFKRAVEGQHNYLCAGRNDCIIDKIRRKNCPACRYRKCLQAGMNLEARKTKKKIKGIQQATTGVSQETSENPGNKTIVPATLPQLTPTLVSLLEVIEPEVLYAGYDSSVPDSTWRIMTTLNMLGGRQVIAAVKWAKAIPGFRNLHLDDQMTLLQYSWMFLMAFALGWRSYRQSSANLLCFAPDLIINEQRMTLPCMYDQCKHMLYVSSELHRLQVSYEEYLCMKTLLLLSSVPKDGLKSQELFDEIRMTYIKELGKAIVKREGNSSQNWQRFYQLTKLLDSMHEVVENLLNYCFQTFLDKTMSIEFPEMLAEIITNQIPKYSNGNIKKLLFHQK

[5] = biological target: Glucocorticoid receptor (Homo sapiens) (UniProt P04150); assay: GR-EFC Redistribution (AID 451; calls by dose curve; further: potency means the concentration at half of the fitted maximal effect); conditions: CHO-K1 GR-EFC translocation, beta-gal luminescence, 2 h
Method in brief: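 Translocation of GR-ED fusion to nuclear EA restores b-gal, read by luminescence after 1 h room-temperature detection. Engineered CHO-K1 biosensor cells, 1,000/well, exposed 2 h at 37 C to titrations up to 46 uM final.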

[6] = biological target: Mitogen-activated protein kinase 10 (Mus musculus) (UniProt Q61831); assay: JNK3 AlphaScreen Assay (AID 530; active means well fitted curve in either direction with a large enough effect, not every such curve was filed as active;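 further: kinase came from lysate of stimulated human HepG2 cells; signal reports phosphorylation of biotinylated GST-cJun 1-79 at Ser73 with 10 µM ATP; on the % scale 0 is the no-effect control and ±100 the full control effect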); conditions: JNK3 lysate, c-Jun phosphorylation; series mostly up to 57.1 µM
Method in brief: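 qHTS titrations with 15 min compound pre-incubation before adding ATP (10 uM final). Read-out: AlphaScreen of Ser73-phosphorylated biotin-GST-cJun using HepG2 lysate JNK3 activated by IL-1β and TNFα.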

[7] = biological target: 3',5'-cyclic-AMP phosphodiesterase 4B (Homo sapiens) (UniProt Q07343); assay: qHTS Assay for Inhibitors of PDE-IV (AID 607; active means well fitted activation curve with a large enough effect in the main read-out, with a control signal flat, not every such curve was filed as active; further: % of control where 0% means no effect); conditions: HEK293 ACTOne CNG channel cells, membrane potential fluorescence; series mostly up to 22.9 µM
Chain of 3',5'-cyclic-AMP phosphodiesterase 4B (Homo sapiens) (Q07343 whole entry, looked up): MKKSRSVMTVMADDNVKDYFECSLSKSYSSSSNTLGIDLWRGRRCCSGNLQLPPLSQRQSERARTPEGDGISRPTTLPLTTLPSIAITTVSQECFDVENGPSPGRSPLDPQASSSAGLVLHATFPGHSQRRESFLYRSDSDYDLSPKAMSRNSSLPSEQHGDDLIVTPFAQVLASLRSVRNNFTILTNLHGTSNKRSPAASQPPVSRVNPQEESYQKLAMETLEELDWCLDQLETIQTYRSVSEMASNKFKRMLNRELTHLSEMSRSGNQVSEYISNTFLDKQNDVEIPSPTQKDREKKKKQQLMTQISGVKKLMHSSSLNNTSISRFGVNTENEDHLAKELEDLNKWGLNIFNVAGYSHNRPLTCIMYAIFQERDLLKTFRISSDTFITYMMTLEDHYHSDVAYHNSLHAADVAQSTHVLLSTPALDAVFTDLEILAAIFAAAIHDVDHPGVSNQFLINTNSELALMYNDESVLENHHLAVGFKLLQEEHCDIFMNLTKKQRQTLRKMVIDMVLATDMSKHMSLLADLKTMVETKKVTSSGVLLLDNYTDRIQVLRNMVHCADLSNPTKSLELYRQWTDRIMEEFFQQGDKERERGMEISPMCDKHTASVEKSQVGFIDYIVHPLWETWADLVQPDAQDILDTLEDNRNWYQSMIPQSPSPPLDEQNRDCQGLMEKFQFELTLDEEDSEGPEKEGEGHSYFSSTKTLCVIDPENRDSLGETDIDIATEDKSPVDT
Method in brief: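 ACTOne HEK293 cells carry a modified cAMP-gated CNG channel and express endogenous PDE4; plated 1000 cells/well, compounds up to 22.9 uM final. Membrane-potential dye fluorescence (ex 535/em 590) was read; parental cells received 10 uM forskolin + 100 uM RO 20-1724.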

[8] = biological target: Cytochrome P450 3A4 (Homo sapiens) (UniProt P08684); assay: qHTS Assay for Activators of Cytochrome P450 3A4 (AID 885); conditions: recombinant CYP3A4, Luciferin-PPXE luminescence, 60 min; series mostly up to 57.1 µM; further: nearly all actives have a fitted effect of over 65% in size
Chain of Cytochrome P450 3A4 (Homo sapiens) (P08684 whole entry, looked up): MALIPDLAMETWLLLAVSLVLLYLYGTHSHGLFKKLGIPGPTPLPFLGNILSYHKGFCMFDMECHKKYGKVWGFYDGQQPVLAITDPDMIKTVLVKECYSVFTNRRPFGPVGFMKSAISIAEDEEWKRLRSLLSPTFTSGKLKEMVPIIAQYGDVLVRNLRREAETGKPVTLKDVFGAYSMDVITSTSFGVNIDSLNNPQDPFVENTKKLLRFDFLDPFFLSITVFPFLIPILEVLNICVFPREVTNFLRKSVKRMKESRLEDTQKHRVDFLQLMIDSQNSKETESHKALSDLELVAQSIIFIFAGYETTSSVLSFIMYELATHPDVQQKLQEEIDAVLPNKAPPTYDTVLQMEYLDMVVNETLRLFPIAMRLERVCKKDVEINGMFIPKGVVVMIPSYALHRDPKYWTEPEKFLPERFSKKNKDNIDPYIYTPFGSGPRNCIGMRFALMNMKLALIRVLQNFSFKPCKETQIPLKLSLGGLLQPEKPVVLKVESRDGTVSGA
Method in brief: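 CYP3A4 activity: Luciferin-PPXE O-dealkylation, 25uM substrate, 200mM KPO4, RT throughout. Read-out is luciferase luminescence; higher values reflect activation.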

[9] = qHTS Assay for Identification of Small Molecule Agonists for Hypoxia Response Element Signaling Pathway (AID 914; active means well fitted activation curve with a large enough effect in the signal ratio, with a control signal flat, not every such curve was filed as active; the % refers to the signal ratio; further: potency means the concentration at half of the fitted maximal effect); conditions: ME-180 (cervical carcinoma) HRE-bla reporter, beta-lactamase ratio, CoCl2, 17 h; activation: active compounds read high
Method in brief: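 Reporter activity (beta-lactamase, CCF4 460nm/530nm ratio) in HRE-bla ME-180 cells is recorded after 17 h compound exposure with EC50 CoCl2 at 37 degrees Celsius. AC50 values come from titration data.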

[10] = biological target: Dual specificity protein kinase CLK4 (Homo sapiens) (UniProt Q9HAZ1); assay: qHTS Assay for Inhibitors of CDC-like Kinase 4 (Kinase-Glo Assay) (AID 1770); conditions: recombinant Clk4, Kinase-Glo ATP depletion luminescence; series mostly up to 66.7 µM; further: on the % scale 0 is the no-effect control and ±100 the full control effect; nearly all actives have a fitted effect of over 65% in size
Chain of Dual specificity protein kinase CLK4 (Homo sapiens) (Q9HAZ1 whole entry, looked up): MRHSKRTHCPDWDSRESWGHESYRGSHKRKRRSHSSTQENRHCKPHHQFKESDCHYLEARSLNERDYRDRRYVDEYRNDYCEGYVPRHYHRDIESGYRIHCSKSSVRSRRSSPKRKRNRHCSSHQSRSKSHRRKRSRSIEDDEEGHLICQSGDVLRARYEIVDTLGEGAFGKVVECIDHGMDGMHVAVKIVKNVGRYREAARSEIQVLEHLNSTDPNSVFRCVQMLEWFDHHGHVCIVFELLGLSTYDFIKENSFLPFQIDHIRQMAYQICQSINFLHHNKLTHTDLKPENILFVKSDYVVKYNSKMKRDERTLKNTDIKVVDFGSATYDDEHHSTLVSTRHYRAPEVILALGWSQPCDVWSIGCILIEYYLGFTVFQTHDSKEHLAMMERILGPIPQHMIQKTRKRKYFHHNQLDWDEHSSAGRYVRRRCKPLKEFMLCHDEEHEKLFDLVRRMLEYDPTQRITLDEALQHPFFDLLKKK
Method in brief: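 Clk4 25 nM, RS peptide 100 uM, ATP 1 uM, pH 7.5 Tris, 10 mM MgCl2, 2.5 mM DTT; 4.5 h RT; ATP depletion read by Kinase-Glo luminescence.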

[11] = biological target: Dual specificity protein kinase CLK4 (Homo sapiens) (UniProt Q9HAZ1); assay: qHTS Assay for Inhibitors of CDC-like Kinase 4 (ADP-Glo Assay) (AID 1771); conditions: recombinant CLK4, ADP-Glo luminescence; series mostly up to 80 µM; further: on the % scale 0 is the no-effect control and ±100 the full control effect; nearly all actives have a fitted effect of over 70% in size
Method in brief: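 ADP production was read by ADP-Glo luminescence after residual ATP depletion, following 1 h room-temperature reaction of 25 nM Clk4, 1 uM ATP and 100 uM RS peptide with MgCl2, EGTA, DTT and Triton X-100.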

[12] = biological target: Dual specificity protein kinase CLK4 (Homo sapiens) (UniProt Q9HAZ1); assay: qHTS Assay for Inhibitors of CDC-like Kinase 4 (ADP-FP Assay) (AID 1795); conditions: Transcreener ADP fluorescence polarization; series mostly up to 50 µM;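 further: recombinant human CLK4 phosphorylating RS repeat peptide at 1 µM ATP; on the % scale 0 is the no-effect control and ±100 the full control effect; nearly all actives have a fitted effect of over 60% in size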
Method in brief: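 Kinase activity was followed as ADP output, converted from fluorescence polarization with a calibration curve. Reactions ran one hour at low ATP (1 uM) with RS peptide substrate.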

[13] = biological target: Ubiquitin carboxyl-terminal hydrolase 1 (Homo sapiens) (UniProt O94782); assay: Inhibitors of USP1/UAF1: Pilot qHTS (AID 504865); conditions: purified USP1/UAF1, Ub-rhodamine cleavage fluorescence; series mostly up to 54.9 µM;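 further: rhodamine fluorescence freed from ubiquitin-rhodamine substrate followed over time; top concentration of the series differs between compounds; on the % scale 0 is the no-effect control and ±100 the full control effect; nearly all actives have a fitted effect of over 35% in size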
Chain of Ubiquitin carboxyl-terminal hydrolase 1 (Homo sapiens) (O94782 whole entry, looked up): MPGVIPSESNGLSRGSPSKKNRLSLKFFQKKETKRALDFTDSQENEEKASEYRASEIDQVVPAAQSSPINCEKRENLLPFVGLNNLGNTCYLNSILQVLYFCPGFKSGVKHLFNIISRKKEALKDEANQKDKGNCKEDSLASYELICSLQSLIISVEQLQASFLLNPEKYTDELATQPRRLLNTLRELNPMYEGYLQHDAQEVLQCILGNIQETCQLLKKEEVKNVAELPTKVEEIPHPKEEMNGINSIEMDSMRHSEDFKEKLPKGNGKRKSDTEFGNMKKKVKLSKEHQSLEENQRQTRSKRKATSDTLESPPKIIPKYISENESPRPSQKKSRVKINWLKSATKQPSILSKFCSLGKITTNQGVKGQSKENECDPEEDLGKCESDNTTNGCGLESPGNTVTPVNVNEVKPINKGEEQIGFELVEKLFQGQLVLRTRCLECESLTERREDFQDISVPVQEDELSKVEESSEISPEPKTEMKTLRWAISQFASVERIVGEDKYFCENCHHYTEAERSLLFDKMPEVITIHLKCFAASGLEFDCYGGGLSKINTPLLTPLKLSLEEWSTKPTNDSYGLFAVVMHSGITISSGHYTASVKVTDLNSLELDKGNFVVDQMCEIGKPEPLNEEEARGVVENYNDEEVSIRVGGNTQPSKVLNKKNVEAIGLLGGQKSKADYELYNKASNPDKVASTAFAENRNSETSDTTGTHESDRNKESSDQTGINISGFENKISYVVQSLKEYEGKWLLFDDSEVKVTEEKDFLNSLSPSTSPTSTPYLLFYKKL
Method in brief: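 Enzyme-free wells gave the negative control, while test wells held 1nM USP1/UAF1 preincubated with compound for 15 min at room temperature. Ub-Rho at 150nM final started the reaction, and fluorescence at 480/540 nm was recorded kinetically.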

[14] = Counterscreen qHTS for small molecule stabilizers of the endoplasmic reticulum resident proteome: GLuc-NoTag assay (AID 1508627); conditions: Gaussia luciferase NoTag secretion counterscreen, luminescence, thapsigargin 100 nM for final 4 h; series mostly up to 76.4 µM;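 further: SH-SY5Y cells given compound then 100 nM thapsigargin to empty ER calcium; 0% = thapsigargin alone and -100% = DMSO vehicle control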
Method in brief: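 Counterscreen line: SH-SY5Y-GLuc-NoTag cells, treated with compound 19 hr before a 4 hr, 100 nM thapsigargin calcium depletion. Secreted Gaussia luciferase in the medium was measured by luminescence after coelenterazine was added (0.07x final), with cells unlysed.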

[15] = Cell Viability qHTS for small molecule stabilizers of the endoplasmic reticulum resident proteome (AID 1508629); conditions: cell viability counter-screen, 100 nM thapsigargin for final 4 h;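 further: human SH-SY5Y neuroblastoma cells carrying the GLuc-SERCaMP reporter; compound exposure about 46 h in total before the viability read; on the % scale 0 is the no-effect control and ±100 the full control effect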

COCCn1c(=O)c(-c2cn(C)c3ccccc23)nc2cnc(N3CCNCC3)nc21
inactive: activity change, negative = inhibition [1] 16% | activity change, negative = inhibition [3] 18.5% | Potency [4] > 9.22 µM | Potency [5] > 46 µM | outcome [6] | Potency [7] | Potency [8] | Potency [10] | Potency [11] | Potency [12] | Potency [13] | Potency [14] | max response [15] -7.1%
active: Potency [2] 12.6 µM | Potency [9] 3.16 µM

Reference: PubChem BioAssay (NCATS)
